Laboratory results reported in PubChem BioAssay (NCI).
“And” between values parts separate entries of the source, which are not always exact repeats. Equal values may be shown once. About 83,000 compounds went through this panel and 20% of them were active in at least one assay; those are over-represented in the sample as a whole.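 Cell lines were cultured in 96-well plates, exposed to a single compound concentration, and assessed for percent growth 48 hours later.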 Unmarked numbers belong to inactive results. The source made the active and inactive calls. How the source made its calls: active means growth percent below 10; inactive means the rest.

Columns and labels:
Experiment in all cases: NCI-60 one-dose screen, 48 h (100 = growth as untreated, 0 = no growth, -100 = all killed)
Conditions in all cases: 10 µM unless noted
[1] = system: T-47D breast
[2] = system: BT-549 breast
[3] = system: MDA-MB-435 melanoma
[4] = system: SW-620 colon
[5] = system: MCF7 breast
[6] = system: HCT-116 colon
[7] = system: HCC-2998 colon
[8] = system: KM12 colon
[9] = system: MDA-MB-468 breast

With `CCc1ccc(SC2c3cc(OC)ccc3Oc3nc(N)c(C#N)c(N)c32)cc1` (configuration not stated) the growth [1] was -52% (active), the growth [2] was -67.8% (active) and the growth [3] was -22.1% (active). The growth [4] was -42.9% (active), the growth [5] was -45.4% (active) and the growth [6] was -96% (active). For the same compound, the growth [7] was -48.3% (active), the growth [8] was -17.7% (active) and the growth [9] was -78.8% (active).
`CCOC(=O)/C(F)=C/C1CC1CCc1ccc(OCC)cc1` (configuration not stated) gave a growth [1] of 74.7%, a growth [2] of 106% and a growth [3] of 99%. It also gave a growth [4] of 92%, a growth [5] of 85.7% and a growth [6] of 93.7%. The growth [7] was 90.5%, the growth [8] was 83.9% and the growth [9] was 71.6%.
`COc1ccc(-c2cc(C(=O)OCc3ccc(Br)cc3)nn2-c2ccc(S(C)(=O)=O)cc2)cc1OC` was tested, and the growth [1] was 48.4%, the growth [2] was 74% and the growth [3] was 89.8%. It also gave a growth [4] of 99.2%, a growth [5] of 72.1% and a growth [6] of 83.4%. It also gave a growth [7] of 95.8%, a growth [8] of 93.1% and a growth [9] of 64%.
With `C=CC(=O)N1CCN(c2ccc3nc4c(nc3c2C(F)(F)F)C(=O)c2ncccc2C4=O)CC1` the growth [1] was -4.37% (active), the growth [2] was 10.1% and the growth [3] was -71.1% (active). For the same compound, the growth [4] was 4.1% (active), the growth [5] was -66.8% (active) and the growth [6] was -25.7% (active). The growth [7] was 5.17% (active), the growth [8] was 9.15% (active) and the growth [9] was -69.3% (active).
With `COc1ccc(N=Nc2c(N)nn3c(N)c(C#N)c(-c4ccccc4)nc23)cc1` the growth [1] was 16.4%, the growth [2] was -16.7% (active) and the growth [3] was 62.5%. The growth [4] was 66.2%, the growth [5] was 14.5% and the growth [6] was 20.2%. The growth [7] was 65.2%, the growth [8] was 45% and the growth [9] was 31.7%.
With `Cc1oc(-c2ccccc2)nc1CN[C@@H]1C[C@@H]2C[C@H]([C@H]1C)C2(C)C` the growth [1] was 0.388% (active), the growth [2] was 39.3% and the growth [3] was 71.3%. For the same compound, the growth [4] was 22.8%, the growth [5] was -4.81% (active) and the growth [6] was 9.06% (active). For the same compound, the growth [7] was -75.6% (active), the growth [8] was 64.3% and the growth [9] was -83.7% (active).
With `COc1ccc(NC(=O)Cn2c(/C=C/c3cccc(OC)c3)nc3ccccc3c2=O)cc1` the growth [1] was -15% (active), the growth [2] was 73.8% and the growth [3] was 59.1%. The growth [4] was 41.2%, the growth [5] was 30.4% and the growth [6] was 13.9%. It also gave a growth [7] of 92.5%, a growth [8] of 82.5% and a growth [9] of 71.4%.
`c1n[nH]cc1-c1nc2ccc3[nH]ncc3c2c2c1CC1(CCOCC1)CC2` was tested, and the growth [1] was 13.5%, the growth [2] was 10.9% and the growth [3] was 29.3%. For the same compound, the growth [4] was 17.9%, the growth [5] was 31.8% and the growth [6] was 11.1%. For the same compound, the growth [7] was 41.1%, the growth [8] was 47.3% and the growth [9] was 5.4% (active).
Work on `CCOC(=O)c1ccc(NC(=S)NC(=O)c2cccc(NC(=O)c3ccc(C)cc3)c2)cc1` yielded a growth [1] of 67.9%, a growth [2] of 63.3% and a growth [3] of 86.1%. It also gave a growth [4] of 68.2%, a growth [5] of 64.2% and a growth [6] of 49.1%. The growth [7] was 98.4%, the growth [8] was 97.5% and the growth [9] was 94.1%.
Work on `CCCCCCCCc1ccc(C(=O)Nc2cccc(O)c2)cc1` yielded a growth [1] of 67.7%, a growth [2] of 51.2% and a growth [3] of 50.5%. For the same compound, the growth [4] was 93.5%, the growth [5] was 60.3% and the growth [6] was 65%. The growth [7] was 109%, the growth [8] was 54.3% and the growth [9] was 90.9%.
In the case of `O=C(COc1ccc(/C=C2/C(=O)Nc3ccc(Cl)cc32)cc1)Nc1ccc(Br)cc1`, the growth [1] is reported as -22% (active), the growth [2] is reported as -34.2% (active) and the growth [3] is reported as -1.54% (active). For the same compound, the growth [4] was 2.56% (active), the growth [5] was -26.9% (active) and the growth [6] was -64% (active). The growth [7] was 41.6%, the growth [8] was 2.45% (active) and the growth [9] was 38.4%.
`COc1ccc(-c2cc(C)nc3[nH]c(=O)sc23)cc1` was tested, and the growth [1] was -15.1% (active), the growth [2] was 58.9% and the growth [3] was 78.7%. For the same compound, the growth [4] was 98.1%, the growth [5] was 83.8% and the growth [6] was 52.1%. For the same compound, the growth [7] was 84.2%, the growth [8] was 81.3% and the growth [9] was 76%.
Work on `N#CC1=C(c2ccco2)Nc2c(c(-c3ccccc3)nn2-c2ccccc2)C12C(=O)Nc1ccc(Br)cc12` (configuration not stated) yielded a growth [1] of 48.5%, a growth [2] of 70.4% and a growth [3] of 59.8%. The growth [4] was 46.3%, the growth [5] was 39.8% and the growth [6] was 5.08% (active). The growth [7] was 91.8%, the growth [8] was 66.4% and the growth [9] was 66.6%.
In the case of `CSc1ccc(OCc2nc3ccccc3n2-c2cccc(NS(C)(=O)=O)c2)cc1`, the growth [1] is reported as 99.4% and 78.4%, the growth [2] is reported as 131% and 105% and the growth [3] is reported as 105% and 98.3%. For the same compound, the growth [4] was 102% and 94.4%, the growth [5] was 89.9% and 55.7% and the growth [6] was 101% and 70.6%. For the same compound, the growth [7] was 122% and 112%, the growth [8] was 103% and 78.8% and the growth [9] was 110% and 98.2%.
With `Cc1ccc(C(=O)Nc2ccc(-n3ccnc3)c(C(F)(F)F)c2)cc1C#Cc1cnc2cccnn12` the growth [1] was -13.3% (active), the growth [2] was -67.8% (active) and the growth [3] was 11.3%. For the same compound, the growth [4] was 31.2%, the growth [5] was 25.1% and the growth [6] was 0.409% (active). For the same compound, the growth [7] was 29.9%, the growth [8] was 21.9% and the growth [9] was -1.47% (active).
`COc1ccc2[nH]c(O)c(N=NC(=O)c3ccc4nc(-c5ccc(Cl)cc5)[nH]c4c3)c2c1` showed a growth [1] of 13.5%, a growth [2] of 34.5% and a growth [3] of 81.2%. For the same compound, the growth [4] was 82.6%, the growth [5] was 24.5% and the growth [6] was 51.4%. The growth [7] was 64.6%, the growth [8] was 78.6% and the growth [9] was -48.3% (active).
With `Cc1ccc(N=Nc2c(N)nn3c(-c4cc5ccccc5oc4=O)ccnc23)cc1` the growth [1] was 55.7%, the growth [2] was 74.5% and the growth [3] was 55.9%. The growth [4] was 30.7%, the growth [5] was 26.6% and the growth [6] was 11.1%. The growth [7] was -21.1% (active), the growth [8] was 31.3% and the growth [9] was 14.9%.
In the case of `C=CCSc1nnc(-c2ccc(-c3nc4ccc(Cl)cc4[nH]3)cc2)o1`, the growth [1] is reported as 68.4%, the growth [2] is reported as 22.6% and the growth [3] is reported as -22.5% (active). For the same compound, the growth [4] was 27.8%, the growth [5] was 25.1% and the growth [6] was 29.5%. The growth [7] was 83.4%, the growth [8] was 34.6% and the growth [9] was 28.6%.
For `CC(C)C[C@H](NC(=O)[C@@H]1CCCCCCCCCCC(=O)N[C@@H](CC(=O)N2CCC[C@@H]2C2CCCC2)C(=O)N1)B(O)O`, the growth [1] was -20% (active), the growth [2] was -79.2% (active) and the growth [3] was -57.3% (active). The growth [4] was 4.22% (active), the growth [5] was -28.2% (active) and the growth [6] was -80% (active). For the same compound, the growth [7] was -100% (active), the growth [8] was -35.7% (active) and the growth [9] was -70.6% (active).
`Cc1ccc(S(=O)(=O)Nc2ccc(-c3ccc4c(c3)NC(=O)/C4=C\c3ccc[nH]3)cc2)cc1` showed a growth [1] of 18.8%, a growth [2] of 63.7% and a growth [3] of 90.1%. For the same compound, the growth [4] was 47.2%, the growth [5] was 3.35% (active) and the growth [6] was 60.6%. For the same compound, the growth [7] was 106%, the growth [8] was 67.1% and the growth [9] was -25.8% (active).
`O=C(N/N=C/c1occc1Br)c1[nH]c2ccc(Br)cc2c1-c1ccccc1` was tested, and the growth [1] was -77% (active), the growth [2] was -89.4% (active) and the growth [3] was -90.4% (active). The growth [4] was -86.3% (active), the growth [5] was -66.9% (active) and the growth [6] was -74.5% (active). For the same compound, the growth [7] was -89.6% (active), the growth [8] was -46.6% (active) and the growth [9] was -75.1% (active).
With `NS(=O)(=O)c1ccc(Nc2nc(N/N=C/c3cc(Br)c(O)c(Br)c3)nc(Nc3ccccc3)n2)cc1` the growth [1] was 25.5%, the growth [2] was -14.3% (active) and the growth [3] was 56.5%. For the same compound, the growth [4] was 41.2%, the growth [5] was 37.7% and the growth [6] was 28.9%. The growth [7] was 5.2% (active), the growth [8] was 61.7% and the growth [9] was -57.4% (active).
In the case of `Cc1ccc(C(=O)Nc2cc(-n3ccnc3C)cc(C(F)(F)F)c2)cc1C#Cc1cnc2cccnn12`, the growth [1] is reported as 0.344% (active), the growth [2] is reported as -22.7% (active) and the growth [3] is reported as 3.5% (active). For the same compound, the growth [4] was 12.6%, the growth [5] was 0.633% (active) and the growth [6] was -41.3% (active). The growth [7] was -48.7% (active), the growth [8] was 3.67% (active) and the growth [9] was -20.6% (active).
`CN1C(=O)C(O)(CC(=O)c2cc3ccccc3oc2=O)c2ccccc21` (configuration not stated) showed a growth [1] of 103%, a growth [2] of 105% and a growth [3] of 110%. The growth [4] was 101%, the growth [5] was 67.1% and the growth [6] was 92.7%. The growth [7] was 109%, the growth [8] was 96.9% and the growth [9] was 82.6%.
In the case of `Cc1cc(C2(c3cc(C)c(OCC(O)CNc4c(C)n(C)n(-c5ccccc5)c4=O)cc3C(C)C)OC(=O)c3ccccc32)c(C(C)C)cc1OCC(O)CNc1c(C)n(C)n(-c2ccccc2)c1=O` (configuration not stated), the growth [1] is reported as 1.64% (active), the growth [2] is reported as 27.3% and the growth [3] is reported as 12.5%. For the same compound, the growth [4] was 18.4%, the growth [5] was 15.9% and the growth [6] was 5.4% (active). For the same compound, the growth [7] was 36.8%, the growth [8] was 16.5% and the growth [9] was -13.9% (active).
With `COc1ccccc1Nc1nnc(-c2c[nH]c3ccccc23)o1` the growth [1] was 16.6%, the growth [2] was 39.7% and the growth [3] was -40.8% (active). It also gave a growth [4] of 40.9%, a growth [5] of 10.6% and a growth [6] of 12.5%. For the same compound, the growth [7] was 7.55% (active), the growth [8] was 2.26% (active) and the growth [9] was -25.4% (active).
For `CC1=C(C(=O)OC(C)C)C(c2ccc(O)cc2)NC(=O)N1` (configuration not stated), the growth [1] was 101%, the growth [2] was 96.1% and the growth [3] was 99.9%. It also gave a growth [4] of 103%, a growth [5] of 98.6% and a growth [6] of 97.1%. It also gave a growth [7] of 111%, a growth [8] of 111% and a growth [9] of 103%.
In the case of `CS(=O)(=O)Nc1cc(-c2ccc3ncnc(Nc4ccc(OCc5cccnc5)c(Cl)c4)c3c2)cnc1Cl`, the growth [1] is reported as -39% (active), the growth [2] is reported as -55.6% (active) and the growth [3] is reported as -9.37% (active). For the same compound, the growth [4] was 6.78% (active), the growth [5] was -8.39% (active) and the growth [6] was -71.6% (active). The growth [7] was -60.4% (active), the growth [8] was 10.8% and the growth [9] was -81.3% (active).
